The structures appear in SMILES notation. Several values for one entry are separate records, joined by “and”; a condition that tells them apart may be missing. Equal entries are not always repeated. Out of some 340,000 compounds screened, about 3,400 (1%) were called active. This is one part of a sample in which actives are shown more often than they occur.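 How the source made its calls: active means inhibition above the mean over all tested compounds plus 3 SD (cut at about 4.2% in these data); inactive means the rest.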 Some compounds were tested as several samples or in several runs, with calls that do not always agree.

Usually inhibition stands for the drop in the measured response relative to a control, in per cent.

Chain of Nuclear receptor subfamily 0 group B member 1 (Homo sapiens) (P51843 207-470 limits assumed): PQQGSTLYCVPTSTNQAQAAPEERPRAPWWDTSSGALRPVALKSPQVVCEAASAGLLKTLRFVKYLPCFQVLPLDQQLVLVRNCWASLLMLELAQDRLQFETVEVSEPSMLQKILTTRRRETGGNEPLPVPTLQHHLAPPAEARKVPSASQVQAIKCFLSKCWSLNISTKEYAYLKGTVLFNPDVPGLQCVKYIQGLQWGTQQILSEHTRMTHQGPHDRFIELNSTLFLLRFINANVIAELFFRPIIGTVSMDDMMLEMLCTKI

The assay has as its target Nuclear receptor subfamily 0 group B member 1 (Homo sapiens) (UniProt P51843). Nature of the assay: relief of DAX1 transcriptional repression – cell-based, HEK293, Gal4-DAX1, luciferase luminescence, primary screen (AID 504766).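 Further: 0% = DAX1-transfected cells with DMSO and 100% = empty-vector control cells with DMSO; inhibition shows as a rise in luminescence from relieved DAX1 repression.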 As to conditions: HEK293 Gal4-DAX1 luciferase reporter, at 6.75 µM, stronger effect = higher value. Background: Reporter assays use an easily measured gene product as a stand-in for the process of interest.
Take `CC(Sc1nnnn1C1CCCCC1)C(=O)O` (centres undefined): the inhibition was -0.46% (inactive). The figure for `Nc1ccc(-c2nnc(-c3ccccc3)o2)cc1` is 4.37% (active); for `CN1CCN(c2ccncc2S(=O)(=O)N2CCCC2)CC1` it is 0.96% (inactive); for `c1ccc(Cn2nnc3c(NCC4CC4)ncnc32)cc1` it is 1.59% (inactive). For the molecule `CCn1c(SCC(=O)N2CCCC2=O)nc2ccccc21`, the inhibition is 1.3% (inactive).

`CC(=O)c1ccc(Oc2cc(C)nc(-n3nc(C)cc3C)n2)cc1`: the inhibition was 0.1% (inactive). Consider `Cc1csc(NC(=O)CN2CCCCCC2)n1`, for which the inhibition was 1.37% (inactive).

With `CC(C)C(=O)N1c2ccccc2NC2=C(C(=O)CCC2)C1c1ccc(N(C)C)cc1` (centres undefined), the inhibition was 4.33% (active). Consider `CC(C)=NN1C(=O)c2ccccc2NC1(C)C`, for which the inhibition was 5.58% (active). Take `O=C(O)CCn1c(Cc2ccccc2)nc2ccccc21`: the inhibition was 0.63% (inactive). The figure for `O=C(CCN1CCCCC1)Nc1ccc(F)c(F)c1` is 0.27% (inactive). Consider `Cn1c(=O)n(C)c2cc(C(=O)Nc3ccc(Br)cc3)ccc21`, for which the inhibition is 4.79% (active). Turning to `CCOC(=O)C1CCN(C(=O)c2ccc3c(=O)n4nc(Nc5ccccc5CC)sc4nc3c2)CC1`, the inhibition is -2.28% (inactive). The figure for `CCCCCCC(=O)Nc1nc(C)c(-c2csc(Nc3cccc(OC)c3)n2)s1` is 1.39% (inactive); for `O=[N+]([O-])c1ccc2c(c1)C(O)n1nc(-c3ccccc3)nc1S2` (centres undefined) it is 6.7% (active).

Consider `O=C(Nc1cccc(F)c1)N1C2CCC1CC(O)(c1cccnc1)C2` (centres undefined), for which the inhibition is 0.14% (inactive). The figure for `CC1(C)CC(=O)NC=C(c2ccccc2)C1` is -0.26% (inactive).

For `N#Cc1ccc(C2N=C(c3ccccc3)NO2)cc1` (centres undefined), the inhibition was 4.58% (active).

For the molecule `CCOC(=O)C1=C(C)c2ccccc2OC1(C)C(=O)OCC` (centres undefined), the inhibition is 0.33% (inactive). Regarding `CCCCCC(=O)N1C[C@H](O)[C@@H](n2cc(COC(=O)c3ccccc3)nn2)C[C@@H]1c1ccc(C)cc1`, the inhibition was 0.45% (inactive). `Cc1nc2cc3c(cc2s1)OCO3`: the inhibition was 5.8% (active). The figure for `COC(=O)c1c(NC(=O)CN(c2ccc(C)c(C)c2)S(C)(=O)=O)sc2c1CCCC2` is 0.52% (inactive); for `O=C(CN1CCN(C(=O)c2ccco2)CC1)Nc1ccc(Cl)c(C(F)(F)F)c1` it is -0.99% (inactive).

For `CCCNC(=O)C1CC(=O)N(c2ccc(OCc3ccccc3)cc2)C1` (centres undefined), the inhibition is 2.8% (inactive). The figure for `CC(NC(=O)c1cc(=O)[nH]c2ccccc12)c1ccc(F)cc1F` (centres undefined) is 0.16% (inactive); for `COc1ccc(OC)c(C(=O)NC2CCCc3c2cnn3-c2cc(C)cc(C)c2)c1` (centres undefined) it is -1.87% (inactive). The figure for `CN(C)/C=C(/C(=O)c1ccc(Cl)c(Cl)c1)c1nnnn1-c1ccccc1` is 8.45% (active); for `COc1ccc(-c2ccc(CN3C(CC(C)C)C(=O)N(Cc4cn(CC5CCCCC5)nn4)CCS3(=O)=O)cc2)cn1` (centres undefined) it is -0.76% (inactive). On to `O=[N+]([O-])c1ccc(C=NN=Cc2ccc([N+](=O)[O-])cc2)cc1`, for which the inhibition is 0.89% (inactive). For the molecule `CC(C)C1CCN(C(=O)C2CCC(=O)N(C3CCCCCC3)C2)CC1` (centres undefined), the inhibition is 1.56% (inactive). The figure for `COC(=O)c1c(NC(=O)CSc2nncs2)sc2c1CCCCC2` is -1.11% (inactive); for `CC(C)C(=O)N1CCN(CCN=CC2=C(O)CC(c3ccco3)CC2=O)CC1` (centres undefined) it is 5.43% (active) and 1.58% (inactive); for `CCSc1nc2sc3c(c2c(=O)n1-c1ccc(C)cc1)CCN(C)C3` it is 0.31% (inactive).

On to `COc1ccc(-c2cnc3c(c2)C(=O)N([C@H](C)CO)C[C@@H](C)[C@H](CN(C)Cc2ccccc2)O3)cc1`, for which the inhibition is 1.69% (inactive).

Regarding `Clc1ccccc1-c1cc(COc2ccc3ccccc3c2)no1`, the inhibition was 4.61% (active). Regarding `C=CCOc1ccccc1NC(=O)CN1C(=O)CNC1=O`, the inhibition is 4.47% (active). The figure for `O=S(=O)(NC1CCCC1)c1ccc(-n2cnnn2)cc1` is 0.06% (inactive). The figure for `Cn1c(=O)c([N+](=O)[O-])c(Oc2ccccc2)c2ccccc21` is 1.91% (inactive). The figure for `Cc1ccc(NC(=O)CN2CCC(C(N)=O)CC2)cc1[N+](=O)[O-]` is 0.4% (inactive); for `COc1ccc(CN2C[C@H]3CON(C)[C@H]3C[C@H]2c2ccc(-c3cccc(F)c3)cc2)cc1` it is 1.13% (inactive); for `CCc1ccc(C(=O)NN=C2CCCCCC2)s1` it is 1.24% (inactive). As for `C=CCN1CCN(c2ccncc2S(=O)(=O)N2CCN(C)CC2)CC1`, the inhibition is 1.7% (inactive). For the molecule `COc1ccc(/C=C2\SC(=N)N(c3ccc(F)cc3)C2=O)cc1`, the inhibition is -0.7% (inactive). The figure for `O=C(c1cccc(F)c1)N1CCC(O)(c2cccnc2)CC1` is 1.7% (inactive); for `CC(=O)Nc1ccccc1NC(=O)c1cc(C)cc(C)c1` it is 0.39% (inactive).

With `CCOC(OCC)c1ccc(/C=C\c2nccc(N)n2)cc1`, the inhibition was 4.34% (active). For `N#CC1(Nc2ccc3c4c(cccc24)CC3)CCCCC1`, the inhibition was -0.16% (inactive).

As for `CC1=C(C(=O)Nc2cccc(C(=O)NCC(C)c3ccccc3)c2)SCCO1` (centres undefined), the inhibition was 3.58% (inactive). The figure for `CC(C)c1cc(C(=O)NC2CCCCCC2)c2ccccc2n1` is -1.68% (inactive); for `Cc1ccc(/C(N)=N/OC(=O)COc2ccc(Cl)c(C)c2)cc1` it is -0.49% (inactive). With `O=C(Nc1ccc2c(c1)[C@@H]1C[C@@H](CC(=O)N3CCCCC3)O[C@@H](CO)[C@@H]1O2)NC1CCCCC1`, the inhibition was 0.47% (inactive). For the molecule `CCOc1ccc(S(=O)(=O)NCCC(=O)NNC(=O)c2ccc(F)cc2)cc1`, the inhibition is 1.04% (inactive).

For `Cc1nn(CC(=O)N2CCCCC2)c(=O)c2nn(-c3ccccc3)c(C)c12`, the inhibition is 0.17% (inactive). Turning to `COc1ccc(C(C(=O)NC(C)(C)C)N(C(=O)Cn2nnc3ccccc32)c2ccc(C(C)=O)cc2)cc1O` (centres undefined), the inhibition was 5.46% (active).

In the case of `COc1ccccc1N1CCN(C(=O)C(=O)N/N=C/c2ccccc2F)CC1`, the inhibition is -0.62% (inactive). The figure for `O=C(CSC(=S)N1CCCCC1)c1c(F)cccc1F` is 8.18% (active); for `COCCCn1c(=O)/c(=C/c2ccccc2OC(C)C)s/c1=C(\C#N)C(=O)Nc1ccc(C(=O)O)cc1` it is 1.28% (inactive); for `NC(=O)C1(Nc2ccc([N+](=O)[O-])cc2)CCCC1` it is -1.28% (inactive). In the case of `COc1ccc(C(=O)NCC2CCCO2)cc1S(=O)(=O)NCc1ccc(Cl)cc1` (centres undefined), the inhibition is 0% (inactive). On to `CC1CCCC(NC(=O)COC(=O)c2ccccc2C(=O)N(C)C2CCCCC2)C1C` (centres undefined), for which the inhibition was -0.71% (inactive).

For `CC1(c2cccc(N)c2)OCCO1`, the inhibition is 0.74% (inactive). The figure for `CCCn1c(N)c(C(=O)CSc2nnc(Cc3cccs3)n2C2CC2)c(=O)[nH]c1=O` is 0.35% (inactive); for `COc1cc(SC)ccc1C(=O)NCCOc1ccccc1Cl` it is 4.52% (active); for `CC(=O)OC(C)C[N+](C)(C)C` (centres undefined) it is 1.03% (inactive).

As to `Cc1cn([C@H]2C[C@H](O)[C@@H](CNC(=O)[C@H](N)Cc3cccnc3)O2)c(=O)[nH]c1=O`, the inhibition was 0.07% (inactive).

Take `CCOC(=O)c1cc(-c2sc(NC(=O)c3ccccc3)nc2C)n(-c2ccc(Br)cc2)n1`: the inhibition is -0.34% (inactive). The figure for `O=C(Nc1cccc([N+](=O)[O-])c1)c1ccc2c(c1)OCO2` is 0.29% (inactive); for `Cc1ccc(-c2ccc(CN3C(C(C)C)C(=O)N(Cc4cn(CCC5OCCO5)nn4)CCS3(=O)=O)cc2)cc1` (centres undefined) it is -1.47% (inactive). On to `Cc1ccc(S(=O)(=O)/N=C2\C=C(NS(=O)(=O)c3ccc(C)cc3)C(=O)c3ccccc32)cc1`, for which the inhibition was -1.06% (inactive). The figure for `COc1ccc(CCNC(=O)CSc2nnc3ccc(-c4ccncc4)nn23)cc1` is 2.31% (inactive); for `Cc1cc(C)c2cc(C#N)c(N3CCNCC3)nc2c1` it is 0.35% (inactive). The figure for `NC(=O)CSc1nnc(-c2cccc(S(=O)(=O)N3CCOCC3)c2)o1` is 0.86% (inactive). Turning to `O=C1NC(Cc2ccccc2)c2nc3ccc(Br)cc3c(=O)n2-c2cc3ccccc3cc21` (centres undefined), the inhibition was 0.19% (inactive). Consider `C[C@H]1Cn2cnc(C(=O)N[C@H](C)c3ccccc3)c2C(=O)N1`, for which the inhibition was 1.52% (inactive).

In the case of `O=C(C[C@H]1C[C@H]2c3cc(NS(=O)(=O)c4ccc(F)cc4)ccc3O[C@H]2[C@H](CO)O1)NCc1cc(F)ccc1F`, the inhibition was -0.52% (inactive). Consider `Cn1c(CNc2nc(-c3ccccc3)cs2)nnc1SCC(=O)c1ccccc1`, for which the inhibition is -1.22% (inactive).

As to `COc1cc(OC)c(C(=O)NC2CC(C)(C)NC(C)(C)C2)cc1OC`, the inhibition is 0.81% (inactive). The figure for `C[C@@H]1CN([C@@H](C)CO)C(=O)CCCn2nncc2CO[C@@H]1CN(C)S(=O)(=O)c1ccc(-c2ccccc2)cc1` is 0.31% (inactive); for `COc1ccc(NC(=S)NCCNC(C)=O)cc1` it is 4.78% (active); for `COc1ccc2c(c1OC)C(=O)OC2Nc1nc(-c2ccccc2)cs1` (centres undefined) it is 0.66% (inactive). The figure for `Cc1cc(-c2nc(C)c(-c3nnc(SCC(=O)Nc4ccccc4)n3C)s2)no1` is -0.43% (inactive). Take `Cc1nonc1NC(=O)CSc1nc2ccccc2cc1C#N`: the inhibition is 2.09% (inactive).

For `CCCOC(=O)c1[nH]c2c(c1C)C(=O)CC(c1cccs1)C2` (centres undefined), the inhibition was 1.32% (inactive).

Consider `Cc1nc2ccccc2nc1CC(O)(c1ccccc1)c1ccccc1`, for which the inhibition is 1.49% (inactive). The figure for `O=C1[C@H]2[C@@H](c3ccc(C(F)(F)F)cc3)N[C@]3(CCCN(Cc4ccc(Br)cc4)C3=O)[C@H]2C(=O)N1Cc1ccccc1` is -0.81% (inactive). For the molecule `CCn1c(SCC(=O)Nc2ccc3c(c2)OCCO3)nnc1-c1ccncc1`, the inhibition was 6.79% (active). Take `Cc1csc(=O)n1CCC(=O)OCC(=O)Nc1ccc(N2CCOCC2)cc1`: the inhibition is 0.99% (inactive). The figure for `CCOC(=O)c1c(C)[nH]c(C)c1C(=O)COC(=O)/C=C/c1cccc([N+](=O)[O-])c1` is 0.45% (inactive); for `O=C(CN1CCN(c2ccccc2F)CC1)c1ccc2c(c1)OCO2` it is -0.06% (inactive).

For the origin of these results see PubChem BioAssay AID504766 (The Scripps Research Institute Molecular Screening Center, 2011).
